For 7 compounds, growth inhibition results are on record in PubChem BioAssay (NCI).

Each structure is given as a SMILES string. Several values for one entry are separate records, joined by “and”; a condition that tells them apart may be missing. Equal values may be shown once. The panel holds about 79,000 compounds, 15% with a hit somewhere; the sample as a whole holds those more often. Some compounds were tested as several samples or in several runs, with calls that do not always agree. Activity calls are given as the source filed them. No stated cut-off is given here; in the data, active means growth inhibition above about 70%; inactive means the rest.

Experiment [1] is described as follows: NCI Yeast Anticancer Drug Screen. Data for the rad50 strain (AID 155).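 Further: 0% = growth of vehicle-only cultures of the same strain.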 The settings on record: S. cerevisiae rad50 strain growth inhibition, stronger effect = higher value. The procedure, abridged:
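Relative growth inhibition (compound vs vehicle) was measured in yeast with a defined repair-gene alteration.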

The nature of experiment [2]: NCI Yeast Anticancer Drug Screen. Data for the mec2-1 strain (AID 157). The settings on record: S. cerevisiae mec2-1 strain, stronger effect = higher value. The procedure, abridged:
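Using mec2-1 yeast: add compound, measure growth, express inhibition versus vehicle-treated cultures.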

The nature of experiment [3]: NCI Yeast Anticancer Drug Screen. Data for the sgs1 mgt1 strain (AID 161).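 Further: 0% = growth of cultures given vehicle only.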 The conditions noted are these: S. cerevisiae sgs1 mgt1 strain, stronger effect = higher value. The procedure, abridged: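 Percent growth inhibition was derived by comparing compound-exposed mutant yeast with vehicle-exposed cultures. The strain carries alterations in DNA damage repair.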
Experiment [4] in a line: NCI Yeast Anticancer Drug Screen. Data for the cln2 rad14 strain (AID 165).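 Further: 0% = growth equal to vehicle treated cultures.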 The conditions noted are these: S. cerevisiae cln2 rad14 strain, stronger effect = higher value. The procedure, abridged:
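Yeast strain cln2 rad14, bearing defects in cell cycle control and DNA repair, serves as the test system; values reflect growth inhibition compared with vehicle.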

A short description of experiment [5]: NCI Yeast Anticancer Drug Screen. Data for the bub3 strain (AID 167). The conditions noted are these: S. cerevisiae bub3 mutant strain, stronger effect = higher value. Summed up:
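Screening used yeast with an engineered genetic alteration affecting cell cycle control. Compound-exposed cultures were compared with vehicle cultures, and reduced growth was taken as inhibition.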

Experiment [6] in a line: NCI Yeast Anticancer Drug Screen. Data for the mlh1 rad18 strain (AID 175). The settings on record: S. cerevisiae mlh1 rad18 strain growth inhibition, stronger effect = higher value. The procedure, abridged: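 Steps: expose repair-defective yeast to compound; measure growth; express inhibition against vehicle-treated controls.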
[7] abbreviates: at 5.0 µM (retest, dose inferred, filed as 0.5).
Setting [8] is: at 50.0 µM (retest, dose inferred, filed as 5.0).

Take `O=C(COc1ccc(Cl)cc1Cl)Nc1cccc(C(F)(F)F)c1`: the growth inhibition is -4% (inactive) in experiment [1] (setting [7]); -3% (inactive) in experiment [1] (setting [8]); -4.5% (inactive) in experiment [1] (at 50.0 µM); -18% (inactive) in experiment [2] (setting [7]); -25% (inactive) in experiment [2] (setting [8]); 7.95% (inactive) in experiment [2] (at 50.0 µM). Besides, the growth inhibition is -3% (inactive) in experiment [3] (setting [7]); -2% (inactive) in experiment [3] (setting [8]); 9.65% (inactive) in experiment [3] (at 50.0 µM); -3% (inactive) in experiment [4] (setting [7]); -13% (inactive) in experiment [4] (setting [8]); 41.9% (inactive) in experiment [4] (at 50.0 µM). The growth inhibition was 12% (inactive) in experiment [5] (setting [7]); 0% (inactive) in experiment [5] (setting [8]); 1% (inactive) in experiment [5] (at 50.0 µM); 1% (inactive) in experiment [6] (setting [7]); 10% (inactive) in experiment [6] (setting [8]); -0.4% (inactive) in experiment [6] (at 50.0 µM).

For `CN(C)c1ccc(/C=C/c2ccc3ccccc3[n+]2C)cc1`, the growth inhibition in experiment [1] (setting [7]) is 1% (inactive); in experiment [1] (setting [8]) it was 98% (active); in experiment [1] (at 50.0 µM), 53.4% (inactive); in experiment [2] (setting [7]), 3% (inactive); in experiment [2] (setting [8]) it was 98% (active); in experiment [2] (at 50.0 µM), 99% (active). Further, the growth inhibition in experiment [3] (setting [7]) is 11% (inactive); in experiment [3] (setting [8]) it was 97% (active); in experiment [3] (at 50.0 µM), 46.2% (inactive); in experiment [4] (setting [7]), 3% (inactive); in experiment [4] (setting [8]), 98% (active); in experiment [4] (at 50.0 µM), 98% (active). Moreover, the growth inhibition in experiment [5] (setting [7]) is -9% (inactive); in experiment [5] (setting [8]) it was 99% (active); in experiment [5] (at 50.0 µM), 84.2% (active); in experiment [6] (setting [7]), -15% (inactive); in experiment [6] (setting [8]), 98% (active); in experiment [6] (at 50.0 µM) it was 98.3% (active).

As for `O=C1/C(=C\c2ccc([N+](=O)[O-])cc2)Sc2scc(-c3ccc(O)c(O)c3)[n+]21`, the growth inhibition is 6% (inactive) in experiment [1] (setting [7]); 93% (active) in experiment [1] (setting [8]); 83.2% (active) in experiment [1] (at 50.0 µM); -10% (inactive) in experiment [2] (setting [7]); 95% (active) in experiment [2] (setting [8]); 93.8% (active) in experiment [2] (at 50.0 µM). The growth inhibition in experiment [3] (setting [7]) was 14% (inactive); in experiment [3] (setting [8]), 96% (active); in experiment [3] (at 50.0 µM) it was 94.9% (active); in experiment [4] (setting [7]), -4% (inactive); in experiment [4] (setting [8]), 93% (active); in experiment [4] (at 50.0 µM) it was 71.1% (active). Also, the growth inhibition in experiment [5] (setting [7]) was -19% (inactive); in experiment [5] (setting [8]), 98% (active); in experiment [5] (at 50.0 µM), 92.5% (active); in experiment [6] (setting [7]), 23% (inactive); in experiment [6] (setting [8]), 97% (active); in experiment [6] (at 50.0 µM), 90.8% (active).

Take `CSC1SCC2C(=O)N(C)C(C(C)C)C(=O)OCC(NC(=O)c3cnc4ccccc4n3)C(=O)NC(C)C(=O)N(C)C1C(=O)N(C)C(C(C)C)C(=O)OCC(NC(=O)c1cnc3ccccc3n1)C(=O)NC(C)C(=O)N2C` (stereo unspecified): the growth inhibition in experiment [1] (setting [7]) is 8% (inactive) and 97% (active); in experiment [1] (setting [8]), 98% (active) and 97% (active); in experiment [1] (at 50.0 µM), 98.8% (active) and 91.2% (active); in experiment [2] (setting [7]), 4% (inactive) and 99% (active); in experiment [2] (setting [8]), 98% (active); in experiment [2] (at 50.0 µM), 99.5% (active) and 91.7% (active). Besides, the growth inhibition in experiment [3] (setting [7]) is 2% (inactive) and 98% (active); in experiment [3] (setting [8]), 98% (active); in experiment [3] (at 50.0 µM) it was 98.8% (active) and 93% (active); in experiment [4] (setting [7]), 8% (inactive) and 94% (active); in experiment [4] (setting [8]), 98% (active) and 96% (active); in experiment [4] (at 50.0 µM), 98.2% (active) and 90.2% (active). Further, the growth inhibition in experiment [5] (setting [7]) is 7% (inactive) and 96% (active); in experiment [5] (setting [8]) it was 98% (active) and 97% (active); in experiment [5] (at 50.0 µM), 98.7% (active) and 90.3% (active); in experiment [6] (setting [7]) it was 6% (inactive) and 98% (active); in experiment [6] (setting [8]), 98% (active) and 97% (active); in experiment [6] (at 50.0 µM), 99% (active) and 90.2% (active).

As for `Oc1ccc2ccccc2c1Cc1c(O)ccc2ccccc12`, the growth inhibition in experiment [1] (setting [7]) is -1% (inactive); in experiment [1] (setting [8]), 86% (active); in experiment [1] (at 50.0 µM), 33% (inactive) and 99.2% (active); in experiment [2] (setting [7]), 11% (inactive); in experiment [2] (setting [8]) it was 96% (active); in experiment [2] (at 50.0 µM), 29.8% (inactive) and 22.7% (inactive). The growth inhibition in experiment [3] (setting [7]) is 7% (inactive); in experiment [3] (setting [8]), 53% (inactive); in experiment [3] (at 50.0 µM) it was 44.1% (inactive) and 99.5% (active); in experiment [4] (setting [7]), -25% (inactive); in experiment [4] (setting [8]), 95% (active); in experiment [4] (at 50.0 µM), 21.6% (inactive) and 97.8% (active). Besides, the growth inhibition in experiment [5] (setting [7]) was -6% (inactive); in experiment [5] (setting [8]), 95% (active); in experiment [5] (at 50.0 µM), 16.2% (inactive) and 48.6% (inactive); in experiment [6] (setting [7]) it was -8% (inactive); in experiment [6] (setting [8]), 89% (active); in experiment [6] (at 50.0 µM), 16.4% (inactive) and 99.3% (active).

Consider `OC(c1ccccc1)(c1ccccc1)c1ccccc1` (tested in a mixture with another compound), for which the growth inhibition in experiment [1] (setting [7]) was -5% (inactive); in experiment [1] (setting [8]), 94% (active); in experiment [1] (at 50.0 µM), 10.7% (inactive) and 96.7% (active); in experiment [2] (setting [7]) it was -7% (inactive); in experiment [2] (setting [8]), 91% (active); in experiment [2] (at 50.0 µM), 2.55% (inactive) and 96.5% (active). For the same compound, the growth inhibition was -3% (inactive) in experiment [3] (setting [7]); 90% (active) in experiment [3] (setting [8]); -1.85% (inactive) and 92.7% (active) in experiment [3] (at 50.0 µM); -12% (inactive) in experiment [4] (setting [7]); 94% (active) in experiment [4] (setting [8]); -4.75% (inactive) and 95.2% (active) in experiment [4] (at 50.0 µM). Moreover, the growth inhibition in experiment [5] (setting [7]) is -7% (inactive); in experiment [5] (setting [8]) it was 96% (active); in experiment [5] (at 50.0 µM) it was 1.15% (inactive) and 95.4% (active); in experiment [6] (setting [7]), -6% (inactive); in experiment [6] (setting [8]), 93% (active); in experiment [6] (at 50.0 µM), 9.15% (inactive) and 94% (active).

Consider `Cn1c2ccccc2c(=O)c2ccccc21`, for which the growth inhibition in experiment [1] (setting [7]) was 4% (inactive); in experiment [1] (setting [8]), 38% (inactive); in experiment [1] (at 50.0 µM), -16.6% (inactive) and 82% (active); in experiment [2] (setting [7]), 23% (inactive); in experiment [2] (setting [8]), 9% (inactive); in experiment [2] (at 50.0 µM), -18.9% (inactive) and 13.4% (inactive). For the same compound, the growth inhibition in experiment [3] (setting [7]) was -5% (inactive); in experiment [3] (setting [8]), 9% (inactive); in experiment [3] (at 50.0 µM), -17.4% (inactive) and 18.6% (inactive); in experiment [4] (setting [7]), -4% (inactive); in experiment [4] (setting [8]), -2% (inactive); in experiment [4] (at 50.0 µM), -11.3% (inactive) and -35.4% (inactive). The growth inhibition in experiment [5] (setting [7]) was -9% (inactive); in experiment [5] (setting [8]) it was 1% (inactive); in experiment [5] (at 50.0 µM) it was 14.2% (inactive) and 3.6% (inactive); in experiment [6] (setting [7]) it was -1% (inactive); in experiment [6] (setting [8]), 20% (inactive); in experiment [6] (at 50.0 µM), -28.4% (inactive) and 31.8% (inactive).
